# Screens deposited in PubChem by several laboratories.
# Sampled rows, rich in hits. Any-hit rate of the full collection: about 0.5%.
# AddAB inh: less growth of phage-infected E. coli with AddAB; E. coli expressing H. pylori AddAB, absorbance growth; inhibition, % at 11.9 µM; 330,000 compounds, 0.29% hits; AID 435030; in the data active = inhibition above about 12%
# E coli growth-1: counter-screen for AddAB inhibitors: E. coli growth inhibition; 330,000 compounds, 0.27% hits; inhibition, % at 11.9 µM; E. coli V3065 growth, OD600 absorbance, 18 h; AID 449728;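 active = inhibition above the campaign's mean inhibition across all tested compounds plus 3 SD, cut at about 9.9% in these data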;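 also: uninfected addAB+ strain grown without phage in ampicillin broth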
# E coli growth-2: E. coli growth inhibition; OD600 absorbance (no concentration beside the values); Escherichia coli growth, OD600, 23 h; stronger effect = lower value; 330,000 compounds, 0.21% hits;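 active = OD600 absorbance below the run mean of sample wells minus 3.6 SD, in any replicate, cut at about 0.56 in these data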
# phage Ecoli inh: E. coli growth loss with phage present; growth absorbance; 360,000 compounds, 0.26% hits; AID 651602; inhibition, % at 11.9 µM; in the data active = inhibition above about 11%
# Tat export inh: blocks Tat-dependent protein export in E. coli | AID 488895 | 340,000 compounds, 0.036% hits | inhibition, % at 10 µM | E. coli MC4100 TorA-mCherry Tat export, fluorescence;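 active = mean replicate inhibition at least 50% and at least half of replicates individually reaching 50%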;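 also: exported cargo escapes ClpAP degradation while cytoplasmic cargo is degraded and loses fluorescence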
# RecBCD conf: growth loss of phage-infected V66 E. coli, RecBCD confirmation screen | shares compounds with phage Ecoli inh | E. coli V66 + T4 2- phage, growth OD | inhibition, % at 11.9 µM | 890 compounds, 45% hits;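 active = mean inhibition over triplicates exceeding the hit threshold derived in the original primary screen, cut at about 11% in these data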
# Ecoli viability: bacterial viability inhibition counter-screen for RecBCD; shares compounds with phage Ecoli inh; E. coli viability, absorbance (OD) growth; inhibition, % at 11.9 µM; 890 compounds, 29% hits; in the data active = inhibition above about 20%;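 also: E. coli strain V66 grown with compound alone and no phage infection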
# AddAB counter: growth loss of phage-infected AddAB E. coli, RecBCD counter-screen | shares compounds with phage Ecoli inh | E. coli expressing H. pylori AddAB + T4 phage, OD growth; gene 2 mutant T4, recBCD-deleted host | inhibition, % at 11.9 µM | 890 compounds, 45% hits;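 active = mean inhibition above the solvent-only control wells' mean plus 3 SD, cut at about 22% in these data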;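 also: higher means less bacterial growth from phage killing when AddAB is blocked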
# Hits are given with their value; - = inactive; ? = inconclusive; . = no result given.
SMILES,AddAB inh,E coli growth-1,E coli growth-2,phage Ecoli inh,Tat export inh,RecBCD conf,Ecoli viability,AddAB counter
Oc1ccc(/C=N/N=C(c2ccccc2)c2ccccc2)c(O)c1O,-,-,.,14.2,-,-,-,-
CCN1C(=O)C2C(C1=O)C(c1ccc(OC)cc1)N1C(=O)c3ccccc3NC(=O)C21 (configuration not stated),.,.,-,.,.,.,.,.
COC(=O)c1ccc(NC(=O)Nc2ccc(F)c(Cl)c2)cc1,-,10.1,-,11.8,-,-,-,-
O=C1C=CC(n2cc(F)c(=O)[nH]c2=O)O1 (configuration not stated),.,.,.,23.9,.,31.8,22.0,46.3
CC(C)N1CCc2c(sc(NC(=O)c3nc4ccccc4s3)c2C(N)=O)C1,-,-,-,-,-,.,.,.
COc1ccc(C=NNC(=O)c2ccc3c(c2)OCO3)cc1,.,.,-,.,.,.,.,.
O=C(Nc1cccc(F)c1)Nc1cccc(Cl)c1,-,-,0.412,14.3,-,13.3,-,-
Cc1cccc(N=Nc2ccc(O)c3ncccc23)c1,-,-,-,16,-,-,-,-
CO/N=C(\C(=O)N[C@@H]1C(=O)N2C(C(=O)O)=C(COC(N)=O)CS[C@H]12)c1ccco1,-,-,.,63.2,-,92.7,97.6,80.6
CC(=NN=C(N)SC1CC(=O)N(c2ccc(Cl)c(Cl)c2)C1=O)c1cccs1 (configuration not stated),.,.,-,.,.,.,.,.
O=c1c(O)cccc2cc(O)c(O)c(O)c12,-,11.1,-,14.2,52.7,-,-,-
CCCCC(=O)NC(c1ccc(OC)c(OC)c1)c1c(O)ccc2ccccc12 (configuration not stated),-,-,-,.,-,.,.,.
Oc1ccc(C[C@@H]2CNCCN2CCc2cc(C(F)(F)F)cc(C(F)(F)F)c2)cc1,-,-,.,-,-,.,.,.
O=C(COC(=O)C=Cc1ccc(Cl)cc1Cl)NCCC1=CCCCC1,.,.,-,.,.,.,.,.
O=C(CSc1nnc(-c2ccccc2)n1Cc1ccccc1)NNC(=O)c1ccccc1O,-,-,-,12.2,-,-,-,-
COc1cccc2c(SCC(=O)NN=Cc3ccc(O)c(O)c3)cc(C)nc12,.,.,-,.,.,.,.,.
Oc1cccc2cc(Nc3ccccc3)cnc12,.,.,.,23,.,16,-,25
Cc1ccc(-c2c(C(=O)NN=Cc3ccsc3)nnn2-c2nonc2N)cc1,.,.,-,.,.,.,.,.
c1ccc(N2CCN(Cc3ccnc4ccccc34)CC2)cc1,-,-,-,-,-,.,.,.
COC(=O)Cn1ccnc1[N+](=O)[O-],.,.,.,15.6,.,-,-,90.1
CN(C)CCOc1ccc2c(c1)C(=O)C(=Cc1ncc([N+](=O)[O-])n1C)C2,.,.,.,95,.,87,96,100
Cc1cccc(C(=O)Oc2ccccc2C=NNC(=O)c2ccc(NC(=O)C(C)(C)C)cc2)c1,.,.,-,.,.,.,.,.
CCON=C(C)c1c(O)cc(C(C)(C)C)n(-c2ccccc2)c1=O,.,.,-,.,.,.,.,.
COc1ccc(C(=O)COc2ncnc3cc(Cl)ccc23)cc1,-,-,-,97.8,-,-,-,-
COC(CC1OC1C(O)COCc1ccccc1)OC (configuration not stated),.,.,-,.,.,.,.,.
SMILES,AddAB inh,E coli growth-1,E coli growth-2,phage Ecoli inh,Tat export inh,RecBCD conf,Ecoli viability,AddAB counter
CC(=O)SC1CC(=O)N(c2c(C)cccc2C)C1=O (configuration not stated),-,-,-,11.5,-,-,-,-
CCOC(=O)c1ccc(NC(=O)CSc2nc3ncccc3[nH]2)cc1,-,-,-,10.9,-,-,-,-
Oc1c(Br)cc(Br)cc1CNc1cccc2cccnc12,-,-,-,-,-,.,.,.
O=[N+]([O-])c1ccc(C=C2CCC(C3=CCCC3)=C2N2CCOCC2)cc1,.,.,-,.,.,.,.,.
O=C1c2ccccc2NC(c2ccc(Cl)cc2Cl)N1O (configuration not stated),-,-,-,12.1,?,-,-,-
CCCc1nc2c(=O)n(C)c(=O)nc-2n(C)n1,.,.,0.439,18.2,-,15.7,-,35.7
NC(=S)NN=Cc1nccc2c(N)cccc12,.,.,.,23.1,.,31.9,39.0,35.0
Cc1ccc(NC(=O)CCCSc2nc3ccccc3[nH]2)cc1,-,14,-,12,-,-,-,-
O=C(Oc1cccc(C=NNc2nc(Nc3ccccc3)nc(N3CCOCC3)n2)c1)c1ccco1,.,.,-,.,.,.,.,.
C[n+]1c(-c2ccc(C=NNC(=O)c3ccc(C(=O)NN=Cc4ccc(-c5cn6ccccc6[n+]5C)cc4)cc3)cc2)cn2ccccc21,.,.,.,57.3,50.4,77.8,75.6,80.5
O=C(O)c1cn(-c2ccc(F)cc2)c2cc(N3CCNCC3)c(F)cc2c1=O,.,.,.,99,114,102,103,103
CC(=O)c1ccc(NC(=O)Nc2cccc(Cl)c2)cc1,-,-,0.512,10.9,-,-,-,-
Fc1ccc(NC(=S)Nc2ccccc2OC(F)F)cc1Cl,-,-,-,12.5,-,-,-,-
O=C(CN1C(=O)SC(=Cc2ccc(N3CCOCC3)cc2)C1=O)N1CCOCC1,.,.,-,.,.,.,.,.
Cc1ccc(-c2[nH]c3cc(C(=O)NCCCn4ccnc4)ccc3c(=O)c2O)cc1,-,-,-,11.3,-,-,-,-
Cn1ccsc1=NC(=O)c1ccc([N+](=O)[O-])o1,99.4,98.8,0.0625,100.2,-,99.3,100.5,101.3
CCCOc1ccc(CNC(=O)c2ccc3nc(N4CCOCC4)sc3c2)cc1,-,-,-,25.5,-,-,-,-
O=C(NNC(=S)NC(=O)c1ccccc1)c1ccc([N+](=O)[O-])cc1,-,-,-,-,-,.,.,.
CCN(C(C)=O)c1cnc(C=NNC(N)=S)c2ccccc12,.,.,.,19.9,-,14.8,-,32.0
COc1ccc(C(N)=NOC(=O)c2ccc(C)c([N+](=O)[O-])c2)cc1OC,.,.,-,.,.,.,.,.
Cc1ccc(-c2[nH]c3cc(C(N)=O)ccc3c(=O)c2O)cc1,-,-,.,-,-,.,.,.
Oc1c(Br)cc(Br)c2cccnc12,.,.,.,44,-,60,68,53
O=C(NNc1ccccc1)c1ccccc1,.,.,-,-,-,.,.,.
Cc1cc(C(=O)N/N=C/c2cccs2)n[nH]1,-,-,.,-,-,.,.,.
Cc1c(Cl)c(C(F)F)nn1CC(=O)NC1C(=O)N2C(C(=O)O)=C(CSc3nnnn3C)CSC12 (configuration not stated),.,.,-,-,-,.,.,.
